{
  "source": "the supplement of paper PMC6555819",
  "data": [
    {"system": "PPARg:RXRa (NR concentration 180 nM, RXRa partner concentration 90 nM)", "assay": "PBM binding z-score (relative to random genomic background probes); higher = stronger binding; sequences stand for … in GC…GCGATTGACAGCGTAGAATGAAGG", "method_in_brief": "(§1)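 Custom Agilent 4×180K protein-binding microarrays carried double-stranded probes, each with a 34-nt variable region. These regions held direct-repeat seeds, single-nucleotide variants, half-site ablations and random human genomic background sequences. Ligand-free nuclear receptor dimers were incubated on the arrays for 1 h, antibodies against each partner (one per run) detected binding, and scanned fluorescence was regression-normalized. Binding z-scores take the random background probes as reference.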", "values": [
      {"sequence": "ATCGAAAGGTCGTGAGGTGTGTATACAGAAAGGC", "PBM binding z-score": 3.6},
      {"sequence": "GGAACGAGGGCAAAGGTGATAGCATCTGTCGACG", "PBM binding z-score": 9.32},
      {"sequence": "ATATGGAGGTTAAGGGTCATTCAGGTTGGTTCGC", "PBM binding z-score": 9.22},
      {"sequence": "ATCGAAAGGTCGTGAGGTGACTATACAGAAAGGC", "PBM binding z-score": 4.59},
      {"sequence": "CGTCAAAGTTCAACTAAGGTAACTTAAAGCACGC", "PBM binding z-score": 5.21},
      {"sequence": "CGGCCAAGGTCAAAGGTCAGTGAAGAGATGACGG", "PBM binding z-score": 10.8},
      {"sequence": "ATCTCTAGGTAAAGGTCAGTGAAAGATCGATAGA", "PBM binding z-score": 6.77},
      {"sequence": "CGTCCAAGGTCATAAGAGGTCAGTGAAGACAGAT", "PBM binding z-score": 5.38},
      {"sequence": "CCTAGTTGGCCAAGGTCACACACGCTATAGGTAC", "PBM binding z-score": 2.42},
      {"sequence": "CCTTACGGGTCACGGGGTTATAGCACGACGAGCG", "PBM binding z-score": 8.37},
      {"sequence": "TAGCCTAGGTCATTCAGGGGTCAGTATAGAAAGC", "PBM binding z-score": 4.13},
      {"sequence": "TCTAGTTGGTTACGGAGGTCACACACGACGGGTA", "PBM binding z-score": 2.59},
      {"sequence": "AATACAGGGTCGCTAGGCCAGAGTAGGTACGAAT", "PBM binding z-score": 1.05},
      {"sequence": "ATACCAAGGTGATCGTGAGTTCGTTGATACTAAC", "PBM binding z-score": 0.328},
      {"sequence": "CGTCCAAGGTCAATGCTAGGTCACTGAAAGCATT", "PBM binding z-score": 4.37},
      {"sequence": "TTACCAAGGTCAGCTGAGGTCGTTGATCCAACTC", "PBM binding z-score": 3.85},
      {"sequence": "ATCGAAAGGTCGACGAGTTGAGTATACACCGTTT", "PBM binding z-score": 2.27},
      {"sequence": "TTACAAAGGTGAGCTGAGGTCGTTGATCCAACTC", "PBM binding z-score": 1.57},
      {"sequence": "GGAACGAGGGCATTCGAGTTGATAGCATGGCGAT", "PBM binding z-score": 0.867},
      {"sequence": "CCGACTGGGGCAAAGGTTACCACACTCAGTACGA", "PBM binding z-score": 10.7},
      {"sequence": "CGTCAAAGTTCAACTAATGTAACGTAAAGCACGC", "PBM binding z-score": 4.72},
      {"sequence": "CCTTACGGGTCACTCTAGGTTATAGCATCGGAGT", "PBM binding z-score": 3.33},
      {"sequence": "GCTTACGGGTCAAAGGTTATAGTATGAATAGAAT", "PBM binding z-score": 11.2},
      {"sequence": "CCTACAGGGCCAAAGGTCATTGATTCCAATGCTC", "PBM binding z-score": 8.97},
      {"sequence": "TAGCCTAGGTCATGGGCCAGTTTACCACGCGAAC", "PBM binding z-score": 3.6},
      {"sequence": "CGTCCAAGGTAAGAGAGGTCAGTGAATGCCGAGT", "PBM binding z-score": 0.401},
      {"sequence": "CCGACGGGGGCAGAAAGGTTACCATACCATCCGG", "PBM binding z-score": 1.68},
      {"sequence": "CCTACTGGGCCAAAGGTCAGTGATTCCAATGCTC", "PBM binding z-score": 11.7},
      {"sequence": "AGTCAAAGTTCATCTTGGTAACGTAAGATATGCT", "PBM binding z-score": 6.07},
      {"sequence": "ATACCAAGGTTATCGTGAGGTCGTTGATACTAAC", "PBM binding z-score": 1.24},
      {"sequence": "TCTCGGAGGTCACGAAGGTCAGAGCTTTCCAGAG", "PBM binding z-score": 7.7},
      {"sequence": "CCTTGCGGGTCACTGACAGGTTATAGCATTTGGA", "PBM binding z-score": 5.18},
      {"sequence": "CTCGAAAGGTCGTCCTCAGGTGAGTATACCAAAC", "PBM binding z-score": 2.08},
      {"sequence": "CAAACTAGGTCACCGGAAAGTCAAAGTCCGCATG", "PBM binding z-score": 9.52},
      {"sequence": "TAGCCTAGGTCATTCAGGGGCCAGAATAGAAAGC", "PBM binding z-score": 2.33},
      {"sequence": "CACACTAGGTCAAGAGGTCAAAGTCCGCTTCCCG", "PBM binding z-score": 9.41},
      {"sequence": "CTCGAAAGGTCGTGCTCAGGTGAGTATGCCAAAC", "PBM binding z-score": 2.57},
      {"sequence": "CAAACTAGGTCACAGAGGTCGAAGTCCGTGCGTA", "PBM binding z-score": 9},
      {"sequence": "CGTCCAAGGTCAGAGAGGTCATTGAATGCCGAGT", "PBM binding z-score": 4.47}
    ]},
    {"system": "PPARg:RXRa 270nM:90nM, anti-RXR (NR concentration 270 nM, RXRa partner concentration 90 nM)", "assay": "PBM binding z-score (relative to random genomic background probes); higher = stronger binding; sequences stand for … in GC…GCGATTGACAGCGTAGAATGAAGG", "method_in_brief": "as §1", "values": [
      {"sequence": "ATCGAAAGGTCGTGAGGTGTGTATACAGAAAGGC", "PBM binding z-score": 3.97},
      {"sequence": "GGAACGAGGGCAAAGGTGATAGCATCTGTCGACG", "PBM binding z-score": 8.6},
      {"sequence": "ATATGGAGGTTAAGGGTCATTCAGGTTGGTTCGC", "PBM binding z-score": 8.75},
      {"sequence": "ATCGAAAGGTCGTGAGGTGACTATACAGAAAGGC", "PBM binding z-score": 4.64},
      {"sequence": "CGTCAAAGTTCAACTAAGGTAACTTAAAGCACGC", "PBM binding z-score": 5.69},
      {"sequence": "CGGCCAAGGTCAAAGGTCAGTGAAGAGATGACGG", "PBM binding z-score": 8.98},
      {"sequence": "ATCTCTAGGTAAAGGTCAGTGAAAGATCGATAGA", "PBM binding z-score": 6.29},
      {"sequence": "CGTCCAAGGTCATAAGAGGTCAGTGAAGACAGAT", "PBM binding z-score": 5.99},
      {"sequence": "CCTAGTTGGCCAAGGTCACACACGCTATAGGTAC", "PBM binding z-score": 2.88},
      {"sequence": "CCTTACGGGTCACGGGGTTATAGCACGACGAGCG", "PBM binding z-score": 7.11},
      {"sequence": "TAGCCTAGGTCATTCAGGGGTCAGTATAGAAAGC", "PBM binding z-score": 4.56},
      {"sequence": "TCTAGTTGGTTACGGAGGTCACACACGACGGGTA", "PBM binding z-score": 3.61},
      {"sequence": "AATACAGGGTCGCTAGGCCAGAGTAGGTACGAAT", "PBM binding z-score": 0.765},
      {"sequence": "ATACCAAGGTGATCGTGAGTTCGTTGATACTAAC", "PBM binding z-score": -0.00894},
      {"sequence": "CGTCCAAGGTCAATGCTAGGTCACTGAAAGCATT", "PBM binding z-score": 5.11},
      {"sequence": "TTACCAAGGTCAGCTGAGGTCGTTGATCCAACTC", "PBM binding z-score": 4.1},
      {"sequence": "ATCGAAAGGTCGACGAGTTGAGTATACACCGTTT", "PBM binding z-score": 2.77},
      {"sequence": "TTACAAAGGTGAGCTGAGGTCGTTGATCCAACTC", "PBM binding z-score": 2.39},
      {"sequence": "GGAACGAGGGCATTCGAGTTGATAGCATGGCGAT", "PBM binding z-score": 0.479},
      {"sequence": "CCGACTGGGGCAAAGGTTACCACACTCAGTACGA", "PBM binding z-score": 8.79},
      {"sequence": "CGTCAAAGTTCAACTAATGTAACGTAAAGCACGC", "PBM binding z-score": 5.26},
      {"sequence": "CCTTACGGGTCACTCTAGGTTATAGCATCGGAGT", "PBM binding z-score": 3.69},
      {"sequence": "GCTTACGGGTCAAAGGTTATAGTATGAATAGAAT", "PBM binding z-score": 9.15},
      {"sequence": "CCTACAGGGCCAAAGGTCATTGATTCCAATGCTC", "PBM binding z-score": 8.45},
      {"sequence": "TAGCCTAGGTCATGGGCCAGTTTACCACGCGAAC", "PBM binding z-score": 3.88},
      {"sequence": "CGTCCAAGGTAAGAGAGGTCAGTGAATGCCGAGT", "PBM binding z-score": 1.2},
      {"sequence": "CCGACGGGGGCAGAAAGGTTACCATACCATCCGG", "PBM binding z-score": 3.06},
      {"sequence": "CCTACTGGGCCAAAGGTCAGTGATTCCAATGCTC", "PBM binding z-score": 10.2},
      {"sequence": "AGTCAAAGTTCATCTTGGTAACGTAAGATATGCT", "PBM binding z-score": 6},
      {"sequence": "ATACCAAGGTTATCGTGAGGTCGTTGATACTAAC", "PBM binding z-score": 1.56},
      {"sequence": "TCTCGGAGGTCACGAAGGTCAGAGCTTTCCAGAG", "PBM binding z-score": 7.54},
      {"sequence": "CCTTGCGGGTCACTGACAGGTTATAGCATTTGGA", "PBM binding z-score": 4.76},
      {"sequence": "CTCGAAAGGTCGTCCTCAGGTGAGTATACCAAAC", "PBM binding z-score": 3.47},
      {"sequence": "CAAACTAGGTCACCGGAAAGTCAAAGTCCGCATG", "PBM binding z-score": 7.27},
      {"sequence": "TAGCCTAGGTCATTCAGGGGCCAGAATAGAAAGC", "PBM binding z-score": 2.29},
      {"sequence": "CACACTAGGTCAAGAGGTCAAAGTCCGCTTCCCG", "PBM binding z-score": 7.85},
      {"sequence": "CTCGAAAGGTCGTGCTCAGGTGAGTATGCCAAAC", "PBM binding z-score": 3.95},
      {"sequence": "CAAACTAGGTCACAGAGGTCGAAGTCCGTGCGTA", "PBM binding z-score": 6.93},
      {"sequence": "CGTCCAAGGTCAGAGAGGTCATTGAATGCCGAGT", "PBM binding z-score": 5.05}
    ]}
  ]
}
